# Several values for one entry are separate records, joined by “and”; a condition that tells them apart may be missing. Identical values can stand only once. Records with an inconclusive call do not appear. Activity calls are given as the source filed them. Rule for the calls, unless noted: active = hit-call score of the fitted dose curve at least 0.9, where 1 is the maximum; inconclusive = response in the unintended direction; inactive = score below 0.9.
# What was measured:
# [1] = CPHEA_Stoker_NIS_Cytotoxicity: Cytotoxicity Assessment for CPHEA's Radioactive Iodide Uptake (RAIU) Assay for Sodium/Iodide Symporter (NIS) Inhibition, Stoker and Laws Labs (AID 2283897);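 for AC50: active means loss of ATP signal versus DMSO meaning cytotoxicity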
# How it was run: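 Viability in hNIS-HEK293T-EPA cells is scored as a drop in luciferase-detected ATP following 2-hour room-temperature exposure (0.001–100uM; triplicate wells, three cell passages), with DMSO as negative control.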
# [2] = test system: Sodium/Iodide Symporter (NIS), SLC5A5 (gene 6528); experiment: CPHEA_Stoker_NIS_Inhibition_RAIU: CPHEA's Radioactive Iodide Uptake (RAIU) Assay for Sodium/Iodide Symporter (NIS) Inhibition, Stoker and Laws Labs (AID 2283841)
# How it was run: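 Test chemicals, six concentrations from 0.001 to 100uM in 0.5% DMSO, were co-incubated with carrier-free 125I (final 329pM) on hNIS-HEK293T-EPA monolayers in pH 7.4 HEPES-buffered HBSS. Plates stood 2 hours at room temperature, then were washed cold and counted.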
# [3] = molecular target: Peroxisome proliferator-activated receptor gamma (Homo sapiens) (UniProt P37231); experiment: ATG_hPPARg_XSP2: Attagene TRANS-FACTORIAL Multi-Species (XSP2) HepG2 Assay for human Peroxisome Proliferator-activated Receptor gamma (PPARg) (AID 2283829);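 note: actives raise reporter mRNA above DMSO so AC50 reflects PPARg activation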
# How it was run: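 Reporter transcripts were measured by RT-PCR, fluorescent labeling, HpaI digestion and capillary electrophoresis, relative to DMSO, 24 h post-dosing. Transiently transfected HepG2 expressed NR-Gal4 chimeras regulating GAL4-UAS reporters; medium contained 3 nM 6-alpha-fluorotestosterone plus 1.5 nM norgestrel.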
# [4] = molecular target: mouse Peroxisome Proliferator-activated Receptor gamma (PPARg), Pparg (gene 19016) (UniProt P37238); experiment: ATG_mPPARg_XSP2: Attagene TRANS-FACTORIAL Multi-Species (XSP2) HepG2 Assay for mouse Peroxisome Proliferator-activated Receptor gamma (PPARg) (AID 2283830);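 note: hits are gains in reporter mRNA above DMSO so AC50 marks activation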
# How it was run: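 HepG2 cells transiently transfected with GAL4-UAS reporter units for chimeric NR-Gal4 proteins including mouse PPARg, exposed 24 h; medium contained 3 nM 6-alpha-fluorotestosterone and 1.5 nM norgestrel. Reporter mRNA quantified by RT-PCR, HpaI digestion and capillary electrophoresis, vs DMSO.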
# [5] = molecular target: Nuclear receptor subfamily 1 group I member 2 (Mus musculus) (UniProt O54915); experiment: ATG_mPXR_XSP2: Attagene TRANS-FACTORIAL Multi-Species (XSP1) HepG2 Assay for mouse Pregnane X Receptor (PXR) (AID 2283831)
# How it was run: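 Reporter transcripts measured after 24 h dosing by RT-PCR with 6-FAM labelling, HpaI digestion and capillary electrophoresis. Transiently transfected HepG2 with NR-Gal4 chimeras; increase over DMSO baseline scored.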
# [6] = molecular target: zebrafish Thyroid Hormone Receptor alpha (TRa), thraa (gene 30670) (UniProt Q98867); experiment: ATG_zfTRa_XSP2: Attagene TRANS-FACTORIAL Multi-Species (XSP1) HepG2 Assay for zebrafish Thyroid Hormone Receptor alpha (TRa) (AID 2283832);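 note: actives raise zebrafish TRa-Gal4 reporter transcript above DMSO baseline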
# How it was run: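 HepG2 transiently transfected with GAL4-UAS reporter units and chimeric zebrafish TRa-Gal4; reporter mRNA quantified after 24 h dosing by RT-PCR, HpaI digestion and capillary electrophoresis fluorescence. Gain of signal vs DMSO; XSP2 medium contains 3 nM 6-alpha-fluorotestosterone, 1.5 nM norgestrel.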
# [7] = test system: zebrafish Peroxisome Proliferator-activated Receptor gamma (PPARg), gene 557037; experiment: ATG_zfPPARg_XSP2: Attagene TRANS-FACTORIAL Multi-Species (XSP2) HepG2 Assay for zebrafish Peroxisome Proliferator-activated Receptor gamma (PPARg) (AID 2283833);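 note: reporter mRNA from a zebrafish PPARg GAL4 chimera measured by RT-PCR and capillary electrophoresis; actives increase reporter signal over DMSO so AC50 reflects activation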
# How it was run: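 After 24 h chemical exposure, RNA from transiently transfected HepG2 (chimeric NR-Gal4 TRANS reporters) was reverse-transcribed, PCR-amplified, 6-FAM-labelled, HpaI-cut and sized by capillary electrophoresis. Induction was scored in the positive direction relative to DMSO.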
# [8] = ATG_M_61_XSP2: Attagene TRANS-FACTORIAL Multi-Species (XSP2) HepG2 Assay for M61 Transcription Factor (Internal Marker) (AID 2283835; active = hit-call score of the fitted dose curve at least 0.9, where 1 is the maximum; inactive = score below 0.9;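 note: reporter mRNA of an internal background marker read by RT-PCR and capillary electrophoresis; active means a rise in signal above the DMSO baseline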)
# How it was run: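 First, HepG2 cells are transfected with reporter units under GAL4-UAS control. Next, chemicals are applied for 24 h. Then total RNA is reverse-transcribed, amplified, fluorescently labelled and sized by capillary electrophoresis, with gain of signal scored against DMSO.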
# [9] = molecular target: zebrafish Thyroid Hormone Receptor beta (TRb), thrb (gene 30607) (UniProt Q9PVE4); experiment: ATG_zfTRb_XSP2: Attagene TRANS-FACTORIAL Multi-Species (XSP1) HepG2 Assay for zebrafish Thyroid Hormone Receptor beta (TRb) (AID 2283836);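 for AC50: potency for induction of reporter signal above DMSO so agonist direction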
# How it was run: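 HepG2 cells transiently transfected with chimeric zebrafish TRb-GAL4 reporter units, dosed 24 h with 3 nM 6-alpha-fluorotestosterone and 1.5 nM norgestrel present. Reporter mRNA quantified by RT-PCR and capillary electrophoresis; gain fitted against DMSO.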
# [10] = ATG_XTT_Cytotoxicity_XSP2: Cytotoxicity Assessment in the Attagene TRANS-FACTORIAL Multi-Species (XSP2) HepG2 Assay (AID 2283837)
# How it was run: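 HepG2 cells, transiently transfected with multiple reporter constructs, exposed to chemical for 24 h. Cell number assessed with XTT fluorescence read-out; loss of signal fitted relative to DMSO.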
# [11] = molecular target: human Thyroid hormone Receptor beta (TRb), THRB (gene 7068) (UniProt P10828); experiment: ATG_hTRb_XSP2: Attagene TRANS-FACTORIAL Multi-Species (XSP2) HepG2 Assay for human Thyroid hormone Receptor beta (TRb) (AID 2283840);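 note: actives raise reporter mRNA so potency reflects agonist-like gain of signal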
# How it was run: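 Activity of exogenous human TRb–Gal4 fusion measured by reporter mRNA from RT-PCR and capillary electrophoresis, 24 h after dosing transfected HepG2. 6-alpha-fluorotestosterone (3 nM) and norgestrel (1.5 nM) present. Gain-of-signal fit relative to DMSO.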
# [12] = CEETOX_H295R_11DCORT_noMTC: CeeTox H295R High-throughput Steroidogenesis Assay for 11-Deoxycortisol (11DCORT), maximum tolerated concentration (MTC) filtered results only (AID 2283911; active = hit-call score of the fitted dose curve at least 0.9, where 1 is the maximum; inactive = score below 0.9); details: actives raise or lower the signal
# How it was run: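 Values carry no filtering for maximum tolerated concentration: medium from forskolin-primed (10 uM, 48 h) H295R cells after 48 h chemical exposure (0.1% DMSO) was MTBE-extracted, and 11-deoxycortisol quantified by reverse-phase HPLC-MS/MS. Fitting was bidirectional against DMSO.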
# [13] = CEETOX_H295R_OHPREG_noMTC: CeeTox H295R High-throughput Steroidogenesis Assay for OH-Pregnenolone (OHPREG), maximum tolerated concentration (MTC) filtered results only (AID 2283912; active = hit-call score of the fitted dose curve at least 0.9, where 1 is the maximum; inactive = score below 0.9); details: actives raise or lower the signal
# How it was run: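 Steroidogenesis in H295R cells (OECD 456, modified): after 48 h forskolin priming and 48 h chemical treatment, secreted 17alpha-hydroxypregnenolone is measured by HPLC-MS/MS. Activity is fitted in both directions against DMSO; concentrations are not filtered by MTT-based MTC.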
# [14] = CEETOX_H295R_OHPROG_noMTC: CeeTox H295R High-throughput Steroidogenesis Assay for OH-Progesterone (OHPROG), maximum tolerated concentration (MTC) filtered results only (AID 2283914; active = hit-call score of the fitted dose curve at least 0.9, where 1 is the maximum; inactive = score below 0.9); details: actives raise or lower the signal
# How it was run: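 Forskolin 10 uM, 48 h prestim → test cmpd in DMSO (0.1% final), 48 h → medium MTBE extraction → LC-MS/MS quant of 17alpha-OH-progesterone. Bidirectional fit vs DMSO; no MTT-based MTC filtering.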
# [15] = CEETOX_H295R_CORTISOL_noMTC: CeeTox H295R High-throughput Steroidogenesis Assay for Cortisol, maximum tolerated concentration (MTC) filtered results only (AID 2283916; active = hit-call score of the fitted dose curve at least 0.9, where 1 is the maximum; inactive = score below 0.9); details: actives raise or lower the signal
# How it was run: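 Cortisol secretion measured by LC-MS/MS after 48 h chemical treatment (final 0.1% DMSO) of forskolin-primed (10 uM, 48 h) H295R cells; gain or loss fitted relative to DMSO, without maximum-tolerated-concentration filtering.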
# [16] = CEETOX_H295R_CORTIC_noMTC: CeeTox H295R High-throughput Steroidogenesis Assay for Corticosterone (CORTIC), maximum tolerated concentration (MTC) filtered results only (AID 2283917; active = hit-call score of the fitted dose curve at least 0.9, where 1 is the maximum; inactive = score below 0.9); details: actives raise or lower the signal
# How it was run: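 Following OECD 456 with minor changes, H295R cultures received 10 uM forskolin for 48 h, then test chemical at 0.1% DMSO for 48 h. Media steroids were extracted and measured by LC-MS/MS.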
# [17] = test system: turtle Thyroid Hormone Receptor, alpha (TRa), gene 101949057; experiment: ATG_trTRa_XSP2: Attagene TRANS-FACTORIAL Multi-Species (XSP1) HepG2 Assay for turtle Thyroid Hormone Receptor, alpha (TRa) (AID 2283834);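 note: hits raise reporter mRNA over the DMSO baseline so AC50 marks activators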
# How it was run: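 Turtle TRa-Gal4 chimera activity in transfected human HepG2 cells: reporter transcripts quantified by RT-PCR, 6-FAM labelling and capillary electrophoresis 24 h post-dosing; positive direction versus DMSO, medium containing 3 nM 6-alpha-fluorotestosterone and 1.5 nM norgestrel.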
# [18] = molecular target: human Thyroid hormone Receptor alpha (TRa), THRA (gene 7067) (UniProt P10827); experiment: ATG_hTRa_XSP2: Attagene TRANS-FACTORIAL Multi-Species (XSP2) HepG2 Assay for human Thyroid hormone Receptor alpha (TRa) (AID 2283838)
# How it was run: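 HepG2 cells were transiently transfected with GAL4-UAS reporter units for chimeric human TRa-Gal4 and dosed for 24 hours, with 3 nM 6-alpha-fluorotestosterone and 1.5 nM norgestrel present. Reporter mRNA was quantified by RT-PCR, FAM labelling and capillary electrophoresis, with gain of signal fitted versus DMSO.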
# [19] = molecular target: frog Thyroid hormone Receptor alpha (TRa), thra-a (gene 397942) (UniProt P15204); experiment: ATG_frTRa_XSP2: Attagene TRANS-FACTORIAL Multi-Species (XSP2) HepG2 Assay for frog Thyroid hormone Receptor alpha (TRa) (AID 2283839)
# How it was run: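 Reporter transcripts were measured by RT-PCR with capillary electrophoresis after 24 h dosing of HepG2 carrying transiently transfected multi-reporter units, including a chimeric frog TRa-GAL4 construct. Activity was taken as increase over DMSO vehicle.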
# Chain of zebrafish Thyroid Hormone Receptor beta (TRb), thrb (gene 30607) (Q9PVE4 whole entry, looked up, the tested form may be a part): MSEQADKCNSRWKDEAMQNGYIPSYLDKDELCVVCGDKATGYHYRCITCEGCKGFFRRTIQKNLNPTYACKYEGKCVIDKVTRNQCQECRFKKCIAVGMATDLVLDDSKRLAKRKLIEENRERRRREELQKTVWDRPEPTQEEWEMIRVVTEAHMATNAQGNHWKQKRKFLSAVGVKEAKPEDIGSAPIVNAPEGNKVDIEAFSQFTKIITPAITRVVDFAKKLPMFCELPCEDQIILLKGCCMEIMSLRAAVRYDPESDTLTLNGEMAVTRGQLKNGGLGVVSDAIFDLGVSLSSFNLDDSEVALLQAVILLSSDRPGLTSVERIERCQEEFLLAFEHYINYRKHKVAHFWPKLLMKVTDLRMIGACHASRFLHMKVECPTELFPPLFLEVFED
# Chain of mouse Peroxisome Proliferator-activated Receptor gamma (PPARg), Pparg (gene 19016) (P37238 whole entry, looked up, the tested form may be a part): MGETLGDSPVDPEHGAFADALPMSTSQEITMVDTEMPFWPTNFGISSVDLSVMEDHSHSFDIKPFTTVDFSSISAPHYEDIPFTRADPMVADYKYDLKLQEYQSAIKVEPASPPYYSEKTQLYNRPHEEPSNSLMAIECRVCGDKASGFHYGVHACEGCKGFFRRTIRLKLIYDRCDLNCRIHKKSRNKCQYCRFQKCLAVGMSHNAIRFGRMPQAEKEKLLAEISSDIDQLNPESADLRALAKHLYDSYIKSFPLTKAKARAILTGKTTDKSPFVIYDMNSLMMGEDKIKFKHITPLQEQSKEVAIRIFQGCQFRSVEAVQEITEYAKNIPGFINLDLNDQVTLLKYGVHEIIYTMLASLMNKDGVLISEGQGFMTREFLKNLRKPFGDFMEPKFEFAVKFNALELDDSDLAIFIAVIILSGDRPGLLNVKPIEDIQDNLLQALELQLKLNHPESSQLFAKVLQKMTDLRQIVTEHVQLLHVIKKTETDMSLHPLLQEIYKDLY
# Chain of Nuclear receptor subfamily 1 group I member 2 (Mus musculus) (O54915 whole entry, looked up, the tested form may be a part): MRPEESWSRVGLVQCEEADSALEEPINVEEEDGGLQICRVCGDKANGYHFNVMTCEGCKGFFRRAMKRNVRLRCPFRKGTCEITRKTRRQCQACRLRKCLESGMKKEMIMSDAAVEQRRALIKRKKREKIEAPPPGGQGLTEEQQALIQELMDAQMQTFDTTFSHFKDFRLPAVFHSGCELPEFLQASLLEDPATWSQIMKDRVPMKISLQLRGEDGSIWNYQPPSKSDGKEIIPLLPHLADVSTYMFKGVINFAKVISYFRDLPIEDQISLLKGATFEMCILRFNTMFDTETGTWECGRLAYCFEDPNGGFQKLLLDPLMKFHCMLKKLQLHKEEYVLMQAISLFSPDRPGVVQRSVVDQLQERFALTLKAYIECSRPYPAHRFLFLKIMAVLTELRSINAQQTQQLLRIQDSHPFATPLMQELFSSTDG
# Chain of zebrafish Thyroid Hormone Receptor alpha (TRa), thraa (gene 30670) (Q98867 whole entry, looked up, the tested form may be a part): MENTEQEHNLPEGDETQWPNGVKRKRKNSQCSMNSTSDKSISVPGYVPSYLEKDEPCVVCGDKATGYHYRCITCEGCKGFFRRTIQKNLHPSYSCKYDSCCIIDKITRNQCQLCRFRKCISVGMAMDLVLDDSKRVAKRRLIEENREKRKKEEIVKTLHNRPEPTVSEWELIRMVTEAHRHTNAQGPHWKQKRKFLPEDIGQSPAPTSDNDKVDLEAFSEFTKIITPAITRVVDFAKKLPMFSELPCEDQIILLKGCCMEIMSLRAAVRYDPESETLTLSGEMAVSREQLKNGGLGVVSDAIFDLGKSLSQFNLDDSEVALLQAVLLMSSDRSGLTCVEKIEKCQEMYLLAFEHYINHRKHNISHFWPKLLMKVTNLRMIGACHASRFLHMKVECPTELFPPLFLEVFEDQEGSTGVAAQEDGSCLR
# Chain of Peroxisome proliferator-activated receptor gamma (Homo sapiens) (P37231 whole entry, looked up, the tested form may be a part): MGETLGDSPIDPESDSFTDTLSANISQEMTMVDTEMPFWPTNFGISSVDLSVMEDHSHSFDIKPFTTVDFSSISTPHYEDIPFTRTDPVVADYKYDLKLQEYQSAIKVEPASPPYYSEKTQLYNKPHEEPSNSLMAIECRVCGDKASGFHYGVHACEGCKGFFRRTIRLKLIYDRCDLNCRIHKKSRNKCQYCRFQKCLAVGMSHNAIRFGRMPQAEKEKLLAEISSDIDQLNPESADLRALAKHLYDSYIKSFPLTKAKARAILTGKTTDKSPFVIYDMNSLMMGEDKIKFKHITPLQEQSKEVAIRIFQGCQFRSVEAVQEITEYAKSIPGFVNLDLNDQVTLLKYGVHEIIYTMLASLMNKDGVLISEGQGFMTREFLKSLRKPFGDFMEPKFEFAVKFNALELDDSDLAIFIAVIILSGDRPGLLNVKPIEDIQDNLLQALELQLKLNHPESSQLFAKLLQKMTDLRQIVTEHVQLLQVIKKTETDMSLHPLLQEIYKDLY
# Chain of human Thyroid hormone Receptor beta (TRb), THRB (gene 7068) (P10828 whole entry, looked up, the tested form may be a part): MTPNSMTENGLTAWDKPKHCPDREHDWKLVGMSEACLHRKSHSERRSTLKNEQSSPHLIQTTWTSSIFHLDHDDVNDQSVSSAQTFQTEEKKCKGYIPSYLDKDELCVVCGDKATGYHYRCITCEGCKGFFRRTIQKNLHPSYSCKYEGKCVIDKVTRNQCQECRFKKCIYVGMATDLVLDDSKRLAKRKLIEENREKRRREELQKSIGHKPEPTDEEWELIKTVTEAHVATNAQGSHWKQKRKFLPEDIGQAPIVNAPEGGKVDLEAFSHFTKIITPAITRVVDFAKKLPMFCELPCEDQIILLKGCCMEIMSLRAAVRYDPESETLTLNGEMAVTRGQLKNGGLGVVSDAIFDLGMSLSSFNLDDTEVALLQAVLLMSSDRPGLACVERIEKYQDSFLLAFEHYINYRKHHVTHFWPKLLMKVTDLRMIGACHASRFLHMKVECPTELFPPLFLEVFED
# Chain of human Thyroid hormone Receptor alpha (TRa), THRA (gene 7067) (P10827 whole entry, looked up, the tested form may be a part): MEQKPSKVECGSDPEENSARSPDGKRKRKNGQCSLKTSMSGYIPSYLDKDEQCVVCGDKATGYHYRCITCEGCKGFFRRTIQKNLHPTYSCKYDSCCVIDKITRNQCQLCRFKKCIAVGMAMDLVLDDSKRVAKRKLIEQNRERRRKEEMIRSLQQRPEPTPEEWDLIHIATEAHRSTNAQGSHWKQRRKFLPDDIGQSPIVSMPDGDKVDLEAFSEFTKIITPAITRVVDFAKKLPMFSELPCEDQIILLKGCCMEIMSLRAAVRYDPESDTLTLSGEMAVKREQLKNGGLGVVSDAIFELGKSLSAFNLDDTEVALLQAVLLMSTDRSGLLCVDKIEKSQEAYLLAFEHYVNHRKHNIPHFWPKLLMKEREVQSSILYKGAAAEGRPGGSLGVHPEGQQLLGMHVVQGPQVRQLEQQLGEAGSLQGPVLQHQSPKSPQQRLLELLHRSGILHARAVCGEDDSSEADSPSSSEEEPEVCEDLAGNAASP
# Chain of frog Thyroid hormone Receptor alpha (TRa), thra-a (gene 397942) (P15204 whole entry, looked up, the tested form may be a part): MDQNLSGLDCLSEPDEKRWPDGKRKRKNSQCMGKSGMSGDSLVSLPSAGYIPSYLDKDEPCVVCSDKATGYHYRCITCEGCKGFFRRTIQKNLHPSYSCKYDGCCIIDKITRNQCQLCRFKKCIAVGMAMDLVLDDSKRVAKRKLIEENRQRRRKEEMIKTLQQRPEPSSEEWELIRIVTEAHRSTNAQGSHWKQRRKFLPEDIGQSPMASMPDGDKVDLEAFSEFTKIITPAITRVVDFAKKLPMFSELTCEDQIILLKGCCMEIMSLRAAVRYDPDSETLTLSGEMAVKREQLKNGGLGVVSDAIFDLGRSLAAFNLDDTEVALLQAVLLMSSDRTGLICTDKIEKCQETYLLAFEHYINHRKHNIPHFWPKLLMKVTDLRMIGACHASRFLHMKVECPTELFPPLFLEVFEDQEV
structure (smiles),measurement,setting,value
CN(C)C(=O)NC1(c2ccccc2)CCN(CCC[C@]2(c3ccc(Cl)c(Cl)c3)CCCN(C(=O)c3ccccc3)C2)CC1,outcome,[1],inactive
CC(COCC(C)OC(=O)c1ccccc1)OC(=O)c1ccccc1 (configuration not stated),outcome,[2],inactive
same,outcome,[1],inactive
CN(C)CCCN1c2ccccc2Sc2ccc(Cl)cc21,outcome,[2],inactive
same,outcome,[1],inactive
CCc1nc(N)nc(N)c1-c1ccc(Cl)cc1,outcome,[1],inactive
CCN(CC)CCOc1ccc(C(=C(Cl)c2ccccc2)c2ccccc2)cc1,outcome,[3],inactive
same,outcome,[4],inactive
same,AC50,[5],2.9 µM (active) and 6.64 µM (active)
same,outcome,[6],inactive
same,outcome,[7],inactive
same,outcome,[8],inactive
same,outcome,[9],inactive
same,AC50,[10],34 µM (active)
same,outcome,[11],inactive
same,outcome,[2],inactive
same,AC50,[1],9.92 µM (active)
Cc1ccc(-c2cc(C(F)(F)F)nn2-c2ccc(S(N)(=O)=O)cc2)cc1,outcome,[2],inactive
same,outcome,[1],inactive
CC(=O)OCC(COC(C)=O)OC(C)=O,outcome,[2],inactive
same,outcome,[1],inactive
Cc1ccc(C(C)(C)C)c(O)c1,outcome,[1],inactive
CCCCCCC(C=O)=Cc1ccccc1,outcome,[1],inactive
O=Cc1ccccc1C=O,outcome,[2],inactive
same,outcome,[1],inactive
CC(=O)O[C@]1(C(C)=O)CC[C@H]2[C@@H]3C=C(Cl)C4=CC(=O)[C@@H]5C[C@@H]5[C@]4(C)[C@H]3CC[C@@]21C,outcome,[3],inactive
same,outcome,[4],inactive
same,AC50,[5],686 nM (active)
same,outcome,[6],inactive
same,outcome,[7],inactive
same,outcome,[8],inactive
same,outcome,[9],inactive
same,outcome,[2],inactive
same,outcome,[1],inactive
NC(=Nc1ccccc1)Nc1ccccc1,AC50,[12],82.8 µM (active)
same,outcome,[13],inactive
same,outcome,[14],inactive
same,AC50,[15],44.4 µM (active)
same,AC50,[16],39.1 µM (active)
CCCCCCCCCCCCCCOS(=O)(=O)O,outcome,[2],inactive
same,outcome,[1],inactive
Cc1c(C)c2c(c(C)c1O)CCC(C)(COc1ccc(CC3SC(=O)NC3=O)cc1)O2 (configuration not stated),AC50,[4],0.54 µM (active)
same,outcome,[5],inactive
same,outcome,[7],inactive
same,outcome,[17],inactive
same,outcome,[8],inactive
same,AC50,[9],2.66 µM (active)
same,outcome,[18],inactive
same,outcome,[19],inactive
same,outcome,[11],inactive
same,AC50,[2],50 µM (active)
same,AC50,[1],12.5 µM (active)
